Screening data as filed in PubChem.
TRPV1 PAM = HTS Assay for Compounds that Act as Potentiators of the Vanilloid Receptor 1; Transient receptor potential cation channel subfamily V member 1 (Homo sapiens), Q8NER1; actives 0.02% (n = 320,000); TRPV1-expressing cells, Fluo-8 calcium influx, capsaicin EC20 potentiation; potentiation, % at 8.33 µM; in the data active = potentiation above about 80%; inconclusive = between about 30% and that limit; also: 0% is about no effect
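Fluo-8 calcium influx in TRPV1-expressing cells, kinetic read (ex 480/em 520 nm). Compound added and read 3 min for agonist activity, followed by capsaicin at EC20 final and 2 min further read for enhancement.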
p53 reactivator = qHTS assay for re-activators of p53 using a Luc reporter; Potency, µM (series often up to 92.2 µM), without a hit: at the top dose activity change, positive = activation, actives largely listed as activators; AID 504706, 2011; H1299 p53-A138V BP100-luciferase reporter, luminescence, 24 h; actives 0.063% (n = 320,000); active = well fitted activation curve with a large enough effect; inconclusive = small, poorly fitted or top-dose-only effect; inactive = no such curve, though single readings can be large or run the other way; also: potency is read from the fitted curve at half-maximal effect; % of control where 0% means no effect; nearly all actives have a fitted effect of over 45% in size
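p53-null H1299 cells stably carrying temperature-sensitive p53-A138V and a BP100-luciferase reporter were pinned with compounds (4-point, 1:5 series) and held 24 hrs at 37 deg C. Luminescence was read 10 min after detection reagent.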
hERG WT inh = qHTS for Inhibitors of KCHN2 3.1: Wildtype qHTS; activity change, % at 1.84 µM; AID 720551, 2013; actives 0.37% (n = 340,000); Voltage-gated inwardly rectifying potassium channel KCNH2 (Homo sapiens), Q12809; U2OS, BacMam KCNH2, thallium flux FluxOr; stronger effect = lower value;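 active = maximum activity change below -70%; inconclusive = maximum activity change between -70% and -50%; inactive = maximum activity change above -50%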; also: % is scaled to controls: 0 for no effect and ±100 for the full control effect
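U2OS cells were transduced with wild-type KCNH2 virus (2.03 x 10^8 / mL) for 4 h at room temperature, then cultured overnight at 37 C. Thallium flux was read with FluxOr dye. Rate constants were normalized to DMSO controls.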
TRPV1 ag = HTS Assay for Compounds that Act as Agonists of the Vanilloid Receptor 1. TRPV1-expressing cells, Fluo-8 calcium influx, agonist mode. activation, % at 8.33 µM. actives 0.19% (n = 320,000); in the data active = activation above about 80%; inconclusive = between about 30% and that limit; also: 0% is about no effect
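Fluo-8 calcium influx in TRPV1-expressing cells, kinetic read (ex 480/em 520 nm). Compound added and read 3 min for agonist activity, followed by capsaicin at EC20 final and 2 min further read for enhancement.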
ClpP mod = qHTS Assay for Activators of ClpP; Potency, µM (highest dose often 57.5 µM), inactives show at the top dose activity change, negative = active; purified B. subtilis ClpP, FRET peptide cleavage, 20 min; ATP-dependent Clp protease proteolytic subunit (Bacillus subtilis (strain 168)), P80244; actives 1.9% (n = 340,000); active = well fitted falling curve with a large enough effect; inconclusive = small, poorly fitted or top-dose-only effect; inactive = no such curve, though single readings can be large or run the other way; also: potency is read from the fitted curve at half-maximal effect; the source files actives as falling curves though it sought activators and does not explain the sign; nearly all actives have a fitted effect of over 65% in size
Target sequence (P80244 whole entry, looked up): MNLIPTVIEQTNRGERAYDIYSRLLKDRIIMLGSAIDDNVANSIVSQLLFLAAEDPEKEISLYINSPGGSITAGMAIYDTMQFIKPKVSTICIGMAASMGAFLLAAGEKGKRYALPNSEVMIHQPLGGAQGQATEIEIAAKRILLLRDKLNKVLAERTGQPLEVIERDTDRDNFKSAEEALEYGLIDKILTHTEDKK
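Purified B. subtilis ClpP, 10 microg/mL final in Tris/HCl pH8 with KCl, BSA, glycerol and Tween-20, cleaved an Abz/nitrotyrosine-quenched decapeptide. Fluorescence (ex 320, em 430) was read at 0 and 20 min at room temperature. Delta was normalized to 5.8 microM ADEP and DMSO/no-enzyme controls.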
KCNH2 3.1 inh = qHTS for Inhibitors of KCHN2 3.1: Mutant qHTS; Potassium voltage-gated channel subfamily H member 2, brain isoform KCNH2 3.1 (human); U2OS KCNH2 3.1, thallium flux FluxOr; stronger effect = lower value; activity change, % (tested at about 1.8 µM); actives 0.95% (n = 340,000); AID 720553, 2013;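 active = maximum activity change below -70%; inconclusive = maximum activity change from -70% to -50%; inactive = maximum activity change above -50%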;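 also: thallium influx rate constant from kinetic fluorescence after stimulation buffer; % is scaled to controls: 0 for no effect and ±100 for the full control effect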
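Steps: virus added to U2OS suspension (4 h, RT, dark); medium with 10% FBS added, cells plated, 37 C overnight; FluxOr/Red40 loading buffer 45 min RT; stimulation buffer, 2 min kinetic read; rate constant normalized.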
Active calls of the source: *; ? = inconclusive; . = no result shown. Only some compounds are listed: those with a hit (about 2.6% of all), similar ones and a draw of the others.

SMILES	TRPV1 PAM	p53 reactivator	hERG WT inh	TRPV1 ag	ClpP mod	KCNH2 3.1 inh
Cc1ccc(/C=C/C(=O)Nc2cccc(S(=O)(=O)N3CCOCC3)c2)o1	-9.0	-9.9%	-4.6	20.6	-10.9%	-2.3
CCOc1ccc(-c2ccc(NS(=O)(=O)c3cc(C)c(C)cc3C)cc2)nn1	.	.	.	.	3.9%	.
COc1ccc(Nc2c(-c3ccco3)nc3ccc(C)cn23)cc1	-11.6	3.4%	-4.3	20.6	-27.2%	-5.0
CC1=CC(C)(C)Nc2ccc(OC(=O)CN3C(=O)c4ccccc4C3=O)cc21	11.8	-19.4%	-16.8	-1.0	25.1µM*	0.1
O=C(CN1C(=O)c2cccc3cccc(c23)C1=O)N1CCCCCC1	-5.1	2.2%	31.5	0.9	28.2µM*	2.6
Cc1ccc2c(c1)[nH]c1c(=O)n(CCN3CCCCC3)cnc12	-2.3	11.8%	-3.1	8.9	?	5.9
CN(C[C@H](Cc1ccccc1)N(CCN(CCc1ccccc1)N=O)N=O)N=O	14.3	-3.3%	18.9	3.4	1.6%	-199.7*
CCCOC(=O)C1=C(C)NC2=C(C(=O)CCC2)C1c1cccs1 (stereo not drawn)	2.5	-3.9%	-9.2	1.0	?	-0.7
CO/N=C/c1ccc(N2CCN(C(=O)c3ccc(F)cc3)CC2)c([N+](=O)[O-])c1	-19.0	-3.7%	8.7	18.3	-1.0%	-102.2*
Cc1cccc(C)c1-n1nnnc1C(c1ccnc2ccccc12)N1CCN(c2ccccc2F)CC1 (stereo not drawn)	.	.	.	.	-0.8%	.
COc1ccc(-c2ccc(-c3noc(-c4cc(OC)cc(OC)c4)n3)c(OC)n2)cc1	.	.	.	.	15.8µM*	.
Cc1ccc(OCCn2nnc3sc4c(c3c2=O)CCC(C(C)(C)C)C4)cc1 (stereo not drawn)	.	.	.	.	-1.7%	.
Cc1cc(C)c(C)c(S(=O)(=O)N2CCC(C(=O)NNC(=O)c3ccccc3O)CC2)c1C	-0.7	-1.8%	-0.2	10.1	28.2µM*	6.5
CCOc1cccc(-c2nc3cc(C)ccc3o2)c1	-12.6	.	-9.5	-1.1	?	-1.9
Cc1ccc(F)c(S(=O)(=O)NC(=O)C2(C)CCN2C(=O)C/C=C/c2ccccc2)c1 (stereo not drawn)	.	.	.	.	-2.1%	.
CC(C)NC(=O)C1CCN(C2CCN(Cc3nc4ccccc4s3)CC2)CC1	-8.3	-2.9%	2.0	1.4	1.8%	-118.1*
CN(C)c1nc(Cl)nc(N(C#N)CCOc2ccccc2)n1	3.9	-0.8%	-1.9	10.9	-2.9%	-83.2*
CCC12OC(=N)C(C#N)(C1C)C(C#N)(C#N)C(c1ccccc1)O2 (stereo not drawn)	?	-2.0%	-18.0	-4.6	7.08µM*	12.8
CC(C)(C)c1ccc(C2Sc3ccccc3NC3=C2C(=O)c2ccccc23)cc1 (stereo not drawn)	.	.	.	.	-1.4%	.
CC(C)CN(CC(C)C)c1nn[nH]n1	.	.	-13.3	.	.	37.5
CC(C)(C)c1ccc(C(=O)C[n+]2ccccc2Cl)cc1	.	.	.	.	-18.2%	.
CCCCc1ccc(S(=O)(=O)N/N=C(/C)c2ccncc2)cc1	-4.9	-7.6%	-1.0	14.7	31.6µM*	.
c1ccc(CN2CCN(c3nc(NCc4ccco4)c4ccccc4n3)CC2)cc1	?	19.3%	-48.3	0.2	-15.4%	-108.4*
C[n+]1ccnc2cc(Cl)ccc21	.	.	.	.	-7.4%	.
CCOC(=O)c1c(S(=O)(=O)NCC(=O)Nc2ccc(OC)cc2)c(C)n(C)c1C	-2.6	-2.0%	-1.5	-1.4	1.6%	-162.2*
SMILES	TRPV1 PAM	p53 reactivator	hERG WT inh	TRPV1 ag	ClpP mod	KCNH2 3.1 inh
Cc1cc(NC(=O)c2cc(-c3ccc(C)c(C)c3)nc3ccccc23)no1	?	13.0%	-1.6	6.3	12.6µM*	0.8
Nc1ccc(C(Cc2ccnc3ccccc23)Cc2ccnc3ccccc23)cc1	.	.	.	.	0.5%	.
N#CC(C(=O)NC1CCCCC1)=C1CCCCCC1	-6.5	3.2%	-2.2	-0.9	15.8µM*	-2.7
Cn1c2ccccc2c2ncn(Cc3ccc(F)cc3)c(=O)c21	-2.5	-2.5%	-0.6	80.3*	.	4.0
COc1cc(Cl)c(CN2CCC(CO)(CCOc3ccccc3)CC2)cc1OC	-0.4	.	-74.1*	6.7	0.2%	-94.0*
Cc1ccc(C=C(C#N)C(=O)c2ccccc2)cc1	.	.	.	.	-6.1%	.
O=C(NCCc1c[nH]c2ccccc12)c1ccc2c(c1)OCO2	-6.7	?	-14.9	3.3	.	-4.0
COCCn1cc(C(=O)NCCN(C)C)c2c3ccccc3n(C)c2c1=O	3.0	-3.6%	-10.8	1.7	4.5%	-8.1
O=C(CCn1c(=O)c2cccn2c2cccnc21)NCc1ccccc1Br	.	.	.	.	-28.8%	.
CCc1ccccc1NC(=O)c1cc(S(=O)(=O)N2CCCC2)cn1C	.	.	.	.	1.9%	.
C=CCn1c(NS(=O)(=O)c2ccccc2)c(S(=O)(=O)c2ccc(C)cc2)c2nc3ccccc3nc21	12.6	11.5%	-15.5	-2.8	-1.4%	-12.4
CC1CCC2(CC1)Nc1ccccc1C(=O)N2c1ccccc1 (stereo not drawn)	-1.8	15.9%	1.4	0.5	28.2µM*	-5.2
CCOc1ccc(-c2noc(-c3csc([C@@H]4O[C@H](CO)[C@H](O)[C@H](O)[C@H]4O)n3)n2)cc1	.	.	.	.	-2.1%	.
Cc1ccc(S(=O)(=O)NCC(=O)N(CCc2ccccc2)CC(=O)NCc2ccco2)cc1	0.1	-2.7%	-74.8*	1.5	-4.7%	-8.9
O=C(C1CCC1)N1CCCc2cc(S(=O)(=O)N3CCN(c4cccc(Cl)c4)CC3)ccc21	.	.	.	.	1.0%	.
COc1ccc(C(=O)Oc2cc3c4c(c2)C(C)=CC(C)(C)N4C(=O)C3=O)cc1OC	-4.0	-10.8%	15.9	-0.6	3.4%	-71.7*
O=Cc1ccc(/C=C2\C=Cc3ccccc32)cc1	.	.	.	.	15.1%	.
CCOc1cc2[nH]c(=O)n(CCCN3CCCC3=O)c(=O)c2cc1OCC	-10.2	8.2%	6.8	-3.7	11.2µM*	-2.9
Cc1nnc(NC(=O)c2cc(-c3ccco3)nc3ccccc23)s1	-0.5	4.3%	.	-1.7	.	.
CCOC(=O)c1cc(-c2ccc(OC)cc2)nc2c1c(C)nn2CCC#N	-6.2	-4.5%	-7.5	4.9	25.1µM*	-7.8
CCCCCNC(=O)c1c[nH]c2ccc(S(=O)(=O)N3CCC4(CC3)OCCO4)cc2c1=O	-9.0	-5.8%	-9.6	16.6	15.8µM*	-4.7
O=S(=O)(NCc1nc2cccnc2n1Cc1ccc(F)cc1)c1ccc(Cl)s1	.	.	.	.	-2.4%	.
N#CC1C(=O)NC(c2ccccc2)=CC1c1ccccc1 (stereo not drawn)	.	.	0.3	.	.	18.4
Cc1cc(C)c2cc(CN(CCO)Cc3nnnn3Cc3ccccc3)c(=O)[nH]c2c1	8.4	1.8%	-3.7	1.8	-8.8%	9.8
CC(C)N(Cc1ccccc1)C(=O)C1CCCN(c2ncnc3c2nc2n3CCCCC2)C1 (stereo not drawn)	-12.4	-7.2%	-6.0	?	2.6%	-98.1*
Cc1nc(-c2cccs2)sc1C(=O)O	-1.0	4.7%	-95.8*	0.6	3.2%	9.2
